The results in this text go back to PubChem BioAssay AID651568 (National Center for Advancing Translational Sciences (NCATS), 2012).

Out of some 1,200 compounds screened, about 55 (5%) were called active. Another 15% or so got no clear call; they are omitted. The full list was thinned out, with actives kept by preference. Unmarked numbers belong to inactive results. Calls come from the whole dose curve; as a rule, active = well fitted inhibition curve with a large enough effect; inconclusive = small, poorly fitted or top-dose-only effect; inactive = no such curve, though single readings can be large or run the other way.
% is set by controls: 0 for no effect and ±100 for the full control effect; potency is the fitted concentration of half-maximal effect.

The nature of this experiment: qHTS Assay to Find Inhibitors of Chronic Active B-Cell Receptor Signaling: Hit Validation in Renilla Reporter Assay. Note: nearly all actives have a fitted effect of over 70% in size. To be noted: TMD8 IkB-Renilla luciferase reporter, NF-kB signaling; series mostly up to 57.5 µM; activity change, negative = inhibition: at the top concentration. From the text: Diffuse large B-cell lymphoma (DLBCL) is the most common category of non-Hodgkin lymphoma, with ~20,000 new cases per year in the United States. DLBCL should be regarded as a collection of different neoplasms. Microarray gene expression analysis has defined two principal types of DLBCL, named for their similarity to normal B cell stages or activation states: a germinal center B-cell (GCB) type, and an activated B-cell (ABC) type. In ABC-DLBCL, a constitutive high-level activity of the NF-kappaB family of transcription factors has been observed (1) and NF-kappaB target genes are more highly expressed in ABC primary tumors than in GCB tumors. Functional studies have shown a constitutive high-level activity of the IkappaB (inhibitor of kappa-B) kinase (IKK) complex. […] Further analysis of DLBCL primary tumors for NF-kappaB target gene expression imply that although CARD11 is required for constitutive IKK activity in all ABC-DLBCL lines, mutations in CARD11 may be the root cause of IKK activation only in lines or tumors with such mutations. In other words, CARD11 mutations may explain NF-kappaB activation in only 10% of ABC-DLBCL cases. […] This process has been termed 'chronic active BCR signaling' (CABS). The goal of this screen is to find small-molecule inhibitors of the CABS pathway found in ABC-DLBCL lines using a cell-based assay that measures IkappaBalpa stability, which has already been extensively validated in the OCI-Ly3 line (PubChem AID:445; REF: 4). […] Hits from the primary screen were tested in this orthogonal secondary assay. NIH Molecular Libraries Probe Production Network [MLPCN] NIH Chemical Genomics Center [NCGC] MLPCN Grant: R03 DA031086 PI Name: Dr. R. Eric Davis
The IkB-Photinus/Renilla reporter assay differs from the primary assay in that the reporters are constitutively expressed, and based on luciferases that are different from the click beetle luciferases and each other. These differences should help to eliminate artifactual sources of activity specific to the primary assay. This assay uses the Dual-Glo substrate from Promega; extensively validated in a 96-well format, it could be converted to a smaller-well format. All lines needed for the IkB-Photinus/Renilla assay have already been prepared and extensively validated
On the technique in general: Quantitative high-throughput screening tests each substance at several concentrations.
In the case of `CCOC(=O)c1c(C)n(C)c2ccc(OC)c(NC(=O)CN3CCN(C(=O)c4ccco4)CC3)c12`, the “activity change, negative = inhibition” value was 0.121%. Still for that read-out and setting: as for `CCOc1ccc(N(CC(=O)Nc2ccccc2C)S(=O)(=O)c2c(C)noc2C)cc1`, the figure is 0.105%; as for `CCOC(=O)CSC1=C(C#N)C(c2ccc(C)o2)CC(=O)N1` (stereo unspecified), -23.1%. Same read-out and setting: as for `COc1ccc(C)cc1NC(=O)CNC(c1ccccc1)c1ccc(C)cc1` (stereo unspecified), the figure is 3.62%. For `COc1ccc(NC(=O)Cn2nnc(-c3ccccc3NS(=O)(=O)c3ccc(OC)cc3)n2)cc1`, the “activity change, negative = inhibition” value is 15.7%. As for `CCOc1ccc2c(c1)OC(c1ccc(OC)cc1)(C(F)(F)F)NC2=O` (stereo unspecified), the “activity change, negative = inhibition” value is -4.62%. Still for that read-out and setting: the figure for `CCc1nc2ccccc2c(C(=O)OCc2nc3ccccc3c(=O)[nH]2)c1C` is -0.954%; for `Cc1cccc(C(=O)N[C@H](C(=O)Nc2nc3ccccc3[nH]2)C(C)C)c1` it is -18.3%.

As for `COc1ccc(-c2[nH]ncc2/C=C(\C#N)C(=O)NC2CC2)cc1`, the “activity change, negative = inhibition” value is -9.08%. Take `O=C(Oc1c(CN2CCOCC2)cc(Cl)c2cccnc12)c1ccc(F)cc1`: the “activity change, negative = inhibition” value was -18.7%. For `Cc1ccc(N2C(=O)c3cccc4c(N)ccc(c34)C2=O)c2cccnc12`, the “activity change, negative = inhibition” value is -20.2%.

On to `Cc1onc(-c2ccccc2)c1C(=O)Nc1cc(C(F)(F)F)ccc1N1CCOCC1`, for which the “activity change, negative = inhibition” value is -17.3%. In the case of `COc1ccc(C)cc1NS(=O)(=O)c1ccc(-c2cnc(C3CC3)o2)cc1`, the “activity change, negative = inhibition” value was 22.8%.

With `O=C(Cc1ccc(-n2c(=O)c3ccccc3n(Cc3ccccc3F)c2=O)cc1)NCC1CCCO1` (stereo unspecified), the “activity change, negative = inhibition” value is -0.408%.

On to `O=C(N1CCN(c2ccccn2)CC1)N1c2ccccc2Sc2ccccc21`, for which the “activity change, negative = inhibition” value was 0.521%. The same measure, in the same setting: as for `COc1ccc(C(=O)Nc2ccc(-n3nncc3-c3ccc(OC)c(OC)c3)cc2)cc1`, the figure is -26.9%.

Consider `C=CCOc1ccc(/C=C2\SC(N)=NC2=O)cc1OC`, for which the “activity change, negative = inhibition” value was 1.12%. Turning to `COc1ccccc1-c1nnc2sc(-c3ccc(N(C)C)cc3)nn12`, the “activity change, negative = inhibition” value was 2.63%. On the same count and under the same terms, the figure for `COc1ccccc1-c1cc(C(=O)Nc2cccnc2)no1` is -1.55%. With `CCOC(=O)C1CCN(S(=O)(=O)c2c(Cl)ccc3nonc23)CC1`, the Potency is 3.01 µM (active).

As for `CCN(c1cccc(C)c1)S(=O)(=O)c1ccc(-c2cc(C)no2)s1`, the “activity change, negative = inhibition” value is 12%.

In the case of `ClCc1nc2ccccc2c2ccccc12`, the Potency was 23.9 µM (active).

As for `N#CC1=C(N)Oc2cc(N)ccc2C1c1cccc(Br)c1` (stereo unspecified), the “activity change, negative = inhibition” value was -21.5%. Consider `CCOC(=O)C1=C(O)/C(=C/c2ccc(OCC(=O)O)c(OCC)c2)SC1=Nc1ccccc1`, for which the “activity change, negative = inhibition” value was -13%. As to `CCOc1ccc(C2=Nn3c(nnc3-c3ccccc3OC)SC2)cc1`, the “activity change, negative = inhibition” value was -24.7%. For `CCOc1ccc(S(=O)(=O)NCc2ccccn2)cc1NC(=O)c1ccccc1F`, the “activity change, negative = inhibition” value is 5.11%.

As for `CCOc1cccc(C2CC(=O)Nc3cc(OC)c(OC)cc32)c1` (stereo unspecified), the “activity change, negative = inhibition” value is 5.18%.

Take `S=c1nc2ccccc2c2nc(-c3ccccc3Cl)[nH]n12`: the “activity change, negative = inhibition” value is -27.4%.

In the case of `COc1ccc(-c2c(C)c3ccc(O)cc3oc2=O)cc1OC`, the “activity change, negative = inhibition” value was 28.9%. On the same count and under the same terms, as for `COc1cc(OC)cc(-c2cc3cc4c(cc3cn2)OCO4)c1`, the figure is -4.56%. Take `COc1ccc(CNc2nc(NCc3ccc(OC)cc3)c3ncn(C4CCCC4)c3n2)cc1`: the “activity change, negative = inhibition” value was -20.9%. Same read-out and setting: the figure for `O=C(NN=C1CCCC1)c1n[nH]c2c1CCCC2` is 0.76%; for `C=CCN(C(=O)CSC1=NC(=O)CN1C(C)=O)c1nc(C)c(-c2ccccc2)s1` it is 58.9%; for `COc1cc(/C=C2\OC(=O)c3c(OC)cccc32)ccc1O` it is 1.72%.

In the case of `CC1CCCN(c2ccc([N+](=O)[O-])cc2C(=O)c2ccccc2)C1` (stereo unspecified), the “activity change, negative = inhibition” value was 1.52%. For the molecule `CCC1=Nc2cc(C(=O)NCCCOC(C)C)ccc2Sc2ccc(C)cc21`, the “activity change, negative = inhibition” value is -27.5%. On the same count and under the same terms, the figure for `Cc1ccc(/C=N/NC(=O)c2cc(-c3cccnc3)nc3ccccc23)cc1` is -4.67%. Turning to `CC(C)(C)c1ccc(C(=O)CCC(=O)NCc2ccccc2)cc1`, the “activity change, negative = inhibition” value was -2.67%. For the molecule `O=C1NC(=Nc2ccc(O)cc2)S/C1=C\C=C\c1ccco1`, the “activity change, negative = inhibition” value was -0.0749%. In the case of `S=c1[nH]nc(-c2ccco2)n1/N=C/C(Cl)=C/c1ccccc1`, the Potency was 26.9 µM (active). For the molecule `COc1ccc(OC)c(Nc2c3c(nc4ccccc24)CCC3)c1`, the “activity change, negative = inhibition” value is -24.8%. As to `NC(=S)N=Nc1c(O)n(Cc2ccc(Br)cc2)c2ccccc12`, the “activity change, negative = inhibition” value is -29.3%. Regarding `O=C(Nc1ncc(Cc2ccc(SC(F)F)cc2)s1)c1ccc(OC(F)F)cc1`, the “activity change, negative = inhibition” value was -27.7%. With `CC(C)N1C(=O)/C(=C/c2nc3ccccc3c(=O)n2-c2ccccc2)c2ccccc21`, the Potency was 13.5 µM (active). On the same count and under the same terms, as for `COc1ccc(/C=C/C(=O)c2cc(F)ccc2OC(=O)c2ccccc2C)cc1OC`, the figure is 13.5 µM (active). With `CCCC(=O)OCCNc1cc(Sc2nccn2C)c2nonc2c1[N+](=O)[O-]`, the Potency was 3.79 µM (active).

As to `COc1cc(/C=C2\N=C(c3ccccc3)NNC2=O)cc(OC)c1OC`, the “activity change, negative = inhibition” value is 24.1%. In the case of `O=C(Oc1ccc(Cl)c2cccnc12)C12CC3CC(CC(C3)C1)C2`, the “activity change, negative = inhibition” value was -1.45%. Consider `CCn1c(=O)c([N+](=O)[O-])c(Cl)c2ccccc21`, for which the Potency is 2.39 µM (active). `Cc1ccccc1Nc1nc(N)nc(COC(=O)c2cccc(S(=O)(=O)N(C)C)c2)n1`: the “activity change, negative = inhibition” value was 15%. Still for that read-out and setting: as for `CCCCn1c(SCC(=O)c2cc(OC)ccc2OC)nc2cc(S(N)(=O)=O)ccc21`, the figure is -0.961%. As for `C/C(=N\NC(=O)c1ccc(F)cc1)c1ccccn1`, the “activity change, negative = inhibition” value was -17.5%.

Take `Cc1ccc(C(=O)Sc2cccccc2=O)cc1`: the Potency is 6.75 µM (active). Consider `Cc1ccc(/C=C/C(=O)c2nc3ccccc3[nH]2)cc1`, for which the Potency was 16.9 µM (active). With `N=C1SCC(=O)N1c1ncc(Cc2ccccc2Cl)s1`, the Potency was 8.49 µM (active). Regarding `O=C(Oc1c(Cl)cc(Cl)c2cccnc12)c1cccs1`, the Potency is 23.9 µM (active). In the case of `COc1cc(OC)c(OC)cc1/C=C/C(=O)c1ccc(NS(=O)(=O)c2ccc(C)cc2)cc1`, the “activity change, negative = inhibition” value is -16.9%. Turning to `CCC(=NCCc1c(C)[nH]c2ccc(C)cc12)C1=C(O)CC(c2ccccc2)CC1=O` (stereo unspecified), the “activity change, negative = inhibition” value was -14.9%. The same measure, in the same setting: as for `CCn1c2ccccc2c2cc(NC(=O)c3cc(OC)cc(OC)c3)ccc21`, the figure is 2.33%. On the same count and under the same terms, as for `COc1cc(OC)cc(C(=O)Oc2c(CN3CCOCC3)cc(Cl)c3cccnc23)c1`, the figure is 1.92%; as for `O=C(c1cc([N+](=O)[O-])ccc1N1CCOCC1)N1CCN(c2ccccc2)CC1`, 0.66%.

On to `CCCn1nc(Oc2nc(N(C)C)nc(N(C)C)n2)ccc1=O`, for which the “activity change, negative = inhibition” value was -0.0736%. As for `CCN(CC)c1ccc(NC(=O)CN2CCN(CC(=O)Nc3ccccc3F)CC2)cc1`, the “activity change, negative = inhibition” value was -0.989%. `O=C(NN=C(c1ccccc1)c1ccccn1)c1ccccc1`: the Potency was 26.9 µM (active). In the case of `S=c1nn[nH]n1C12CC3CC(CC(C3)C1)C2`, the “activity change, negative = inhibition” value is -6.62%. Same read-out and setting: as for `COc1cc(/C=N/N(C)c2ccccc2)ccc1O`, the figure is 7.62%.
